# Assay results taken from PubChem BioAssay AID2551 (National Center for Advancing Translational Sciences (NCATS), 2010).
# The whole screen tested about 310,000 compounds, of which about 17,000 (5.5%) were called active. Roughly 11% stayed inconclusive and do not appear here. What follows is part of a selection rich in actives, with near analogues and random picks from the rest. A number with no mark means an inactive call. Calls follow the shape of the dose curve; as a rule, active = well fitted inhibition curve with a large enough effect; inconclusive = small, poorly fitted or top-dose-only effect, or effect the other way; inactive = no such curve, though single readings can be large or run the other way.
# Target: Nuclear receptor ROR-gamma (Mus musculus) (UniProt P51450)
# Sequence (P51450 whole entry, looked up): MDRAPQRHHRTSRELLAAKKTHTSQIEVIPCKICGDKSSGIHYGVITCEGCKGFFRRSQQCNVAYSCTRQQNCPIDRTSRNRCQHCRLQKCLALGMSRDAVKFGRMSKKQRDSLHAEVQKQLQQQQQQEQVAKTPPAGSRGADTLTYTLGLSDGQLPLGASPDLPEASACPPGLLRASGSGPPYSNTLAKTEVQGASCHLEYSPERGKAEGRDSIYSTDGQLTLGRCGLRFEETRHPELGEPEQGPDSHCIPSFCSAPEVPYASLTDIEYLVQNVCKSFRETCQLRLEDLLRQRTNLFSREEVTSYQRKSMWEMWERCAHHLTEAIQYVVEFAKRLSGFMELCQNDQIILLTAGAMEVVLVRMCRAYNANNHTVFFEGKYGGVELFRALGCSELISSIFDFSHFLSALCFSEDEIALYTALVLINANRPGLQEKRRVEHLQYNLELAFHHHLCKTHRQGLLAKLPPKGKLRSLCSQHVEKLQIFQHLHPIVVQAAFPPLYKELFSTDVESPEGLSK
# Assay: qHTS for inhibitors of ROR gamma transcriptional activity; also: nearly all actives have a fitted effect of over 60% in size
# Details: Drosophila S2 Gal4-RORgamma UAS-luciferase reporter, 20 h; series mostly up to 53.6 µM; activity change, negative = inhibition: at the top concentration
# In short: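 Drosophila Schneider cells stably carrying a metallothionein-driven Gal4 DBD–ROR gamma fusion and a UAS-Photinus luciferase reporter were exposed to compound for 1 hr, then induced with copper sulfate (700 uM final) for 20 hr at ambient temperature before luminescence reading.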
# % is scaled to controls: 0 for no effect and ±100 for the full control effect; potency is read from the fitted curve at half-maximal effect.
SMILES,"activity change, negative = inhibition [%]",Potency
O=C(Cn1nnc(-c2ccccc2)n1)NCc1ccc2c(c1)OCO2,-22,–
O=C1CCCCN1CCCC(=O)N1CCCC(Nc2ccc(F)cc2)C1 (centres undefined),-0.309,–
S=C1SCN(CCN2CCOCC2)CN1Cc1ccccc1,-38.9,–
Cc1cc(NC(=O)c2ccco2)c(=O)n(Cc2c(F)cccc2Cl)c1,6.19,–
N#Cc1c(-c2ccccc2)nc(SCc2ccc([N+](=O)[O-])cc2)[nH]c1=O,1,–
C=CCNC(=S)NNc1ncnc2sc3c(c12)CC(C)(C)OC3,–,1.26 µM (active)
Cc1ccnc(NC(=O)CCCOc2ccccc2)c1,3.66,–
CCc1ccccc1NC(=S)N(CCN1CCCCCC1)Cc1ccco1,–,17.8 µM (active)
COc1ccccc1CNC(=O)[C@@H]1CCCN1C(=O)[C@@H]1Cc2ccccc2CN1C(=O)OC(C)(C)C,33.9,–
COc1ccc(NC(=S)N2CCCC(CO)C2)c(OC)c1 (centres undefined),7.55,–
CC1(C)Cc2cccc(OCC(=O)NCc3ccccc3)c2O1,29.7,–
O=C(Nc1ccc(NC(=O)c2ccccc2F)cc1)c1ccccc1F,0.482,–
CCC(C)NCC(=O)Nc1ccc([N+](=O)[O-])cc1C(=O)Nc1ccccc1F (centres undefined),-9.45,–
O=[N+]([O-])c1cc(C(F)(F)F)ccc1NCCc1ccncc1,21.3,–
CC(C)C(c1nnnn1C1CCCCC1)N1CCN(C(=O)c2ccco2)CC1 (centres undefined),18.9,–
COc1cccc(CNC(=O)COc2cc(O)c3c(c2)OC(C)(C)CC3=O)c1,4.48,–
O=C(Cn1c(=O)sc2ccccc21)Nc1nc2c(s1)CCCC2,6.34,–
CN1CCN(Cc2nc3cc(NC(=O)COc4ccc([N+](=O)[O-])cc4)ccc3n2C)CC1,-7.74,–
Cc1nnc(SCC(=O)NNC(=O)c2ccc(Cl)cc2)n1CC1CCCO1 (centres undefined),15,–
O=C(NCc1cccc(C(F)(F)F)c1)c1cccc(S(=O)(=O)N2CCN(Cc3ccccc3)CC2)c1,5.22,–
CC(=O)c1cccc(OCc2cc(C(=O)NC(C)Cc3cccnc3)no2)c1 (centres undefined),31.8,–
Cc1ccc(-n2c(SCC(=O)NCCC3=CCCCC3)nc3n[nH]c(C)c3c2=N)cc1Cl,-37.4,–
c1ccc(CCN2CN=C(Nc3nc4ccccc4o3)NC2)cc1,0,–

SMILES,"activity change, negative = inhibition [%]",Potency
COc1cc(/C=C2/C(=O)ON=C2C)ccc1OCc1cccc(F)c1,-4.14,–
Cc1c(C)c2c(OCC(=O)NCCCO)cc3c(c2oc1=O)CCC(C)(C)O3,-1.32,–
CN(C)c1ccc(/C=C/C(=O)c2ccc(C(C)(C)C)cc2)cc1[N+](=O)[O-],-0.484,–
Cc1ccc(C(=O)NCC(=O)OCc2nnc(-c3ccccc3)o2)cc1,23.9,–
Cc1nnc(N/N=C/c2cccs2)[nH]c1=O,13.8,–
O=C(CSCc1ccccc1Cl)NNC(=O)c1ccccc1,8.21,–
COCn1c(C(O)c2ccccc2)cc2ccccc21 (centres undefined),14.4,–
CC(=O)N(CCCN(C)C)c1nc2ccc(C)cc2s1,1.73,–
COc1ccc(-c2csc(-c3cccs3)n2)cc1OC,10.3,–
Cc1coc(C)c1C(=O)CC1(O)C(=O)N(C)c2ccc(Cl)cc21 (centres undefined),12.2,–
COc1ccc(NS(=O)(=O)c2ccc(Oc3c(C#N)cccc3C#N)cc2)cc1,–,7.94 µM (active)
O=C(O)c1ccc(N/N=C/c2ccc3ncccc3c2)cc1,–,0.398 µM (active)
Cc1ccc(C)c(N2CCN(C(=O)CCCn3c(=O)c4cccn4c4cccnc43)CC2)c1,33,–
O=C(CCc1nnc2ccc(NCCCN3CCCC3=O)nn12)NCc1ccccc1Cl,-9.05,–
O=C(/C=C/c1ccco1)NC(=S)Nc1ccccc1Br,–,11.2 µM (active)
O=C(Nc1ccccc1Cl)/C(Cl)=C(\Cl)S(=O)c1ccccc1 (centres undefined),–,0.891 µM (active)
CCN(C(=O)CSc1nnc(-c2ccncc2)o1)c1ccccc1,-0.118,–
C=CCN1CN(S(=O)(=O)c2ccc(OC)cc2)c2nc3ccccc3nc21,14.6,–
CCC(C)(C)n1nnnc1C(c1ccccc1OC)N1CCSCC1 (centres undefined),-15.1,–
O=C1CN(C(=O)c2ccccc2F)C(c2ccc(F)cc2)c2cc(F)ccc2N1 (centres undefined),24.6,–
O=C1NC(c2cccc(Cl)c2)Nc2ccccc21 (centres undefined),19.6,–
COc1ccc(S(=O)(=O)N2CCOCC2)cc1C(=O)Nc1nc2ccccc2s1,-12.9,–
CC(=O)Nc1ccc(S(=O)(=O)N(C)c2nc3ccccc3nc2Cl)cc1,44,–

SMILES,"activity change, negative = inhibition [%]",Potency
Cn1c(C(=O)N2CCCC(C(=O)NCc3ccccc3)C2)cc2sccc21 (centres undefined),27.8,–
CCOC(=O)C1=C(C)c2ccccc2OC1(C)C(=O)OCC (centres undefined),14,–
O=C1CSC(=S)N1/N=C/c1ccc(O)c([N+](=O)[O-])c1,–,8.91 µM (active)
CC(=O)Nc1cccc(NC(=O)CSc2nccn2Cc2ccc(F)cc2)c1,-10.8,–
C=CCn1c(=O)c(C(=O)NCc2ccc3c(c2)OCO3)c(O)c2ccccc21,-26.9,–
CC(=O)Oc1ccc2c(=O)oc(-c3ccc([N+](=O)[O-])cc3)nc2c1,-18.3,–
Cc1c(Br)c([N+](=O)[O-])nn1C(C)C(=O)Nc1nccs1 (centres undefined),–,20 µM (active)
COc1ccc(C(=O)NC(=S)NNC(=O)c2c(-c3ccccc3)noc2C)cc1,–,6.31 µM (active)
COC(=O)Cc1[nH]n(-c2nc3ccccc3s2)c(=O)c1C(C)=Nc1ccc(OC)cc1,-5.29,–
O=C(Nc1ccc([N+](=O)[O-])cc1)OCCc1ccccn1,11.2,–
C=CCc1c(C)nc2cc(-c3ccccc3)[nH]n2c1=O,-22.1,–
CN(CCc1ccccn1)C(=O)c1ccc(OC2CCN(Cc3ccccn3)CC2)cc1,-15,–
O=C(/C=C/c1ccc(F)cc1)NC(=S)NNC(=O)c1cccnc1,–,11.2 µM (active)
Cc1ccc(NC(=O)CCN2C(=O)c3ccccc3C2=O)cc1C,2.87,–
CCc1ccccc1NC(=O)c1ccc2snnc2c1,-1.7,–
CSc1cccc(NC(=S)N(Cc2ccccc2)Cc2ccccn2)c1,–,6.31 µM (active)
CCC(C)c1ccccc1NC(=O)CN(C)CC(=O)Nc1ccccc1SC (centres undefined),–,15.8 µM (active)
Cc1ccc(CNC(=O)[C@@H](NC(=O)Cc2ccccc2)C(C)C)cc1,2.05,–
COc1ccccc1NC(=O)CN(c1ccccc1OC)S(=O)(=O)c1ccccc1,–,inactive
O=S(=O)(Oc1ccccc1C(=S)N1CCOCC1)c1ccc(Cl)cc1,-1.78,–
Cc1cc(C)cc(C(=O)NCCN2CCOCC2)c1,-10.6,–
S=c1[nH]nc(-c2ccc(Cl)cc2)n1CC1CCCO1 (centres undefined),–,11.2 µM (active)
CCCCc1cc(=O)oc2c(C)c(OCC(=O)N3CCC(C(N)=O)CC3)ccc12,-8.21,–
